Measurements published in PubChem BioAssay (NCATS).
The source made the active and inactive calls. The call rests on the fitted dose curve; in most records, active means well fitted inhibition curve with a large enough effect; inconclusive means small, poorly fitted or top-dose-only effect; inactive means flat fitted curve, though single readings scatter.

System: Nanoluciferase (engineered Oplophorus gracilirostris luciferase)
Test: Primary Nanoluciferase (NLuc) qHTS assay for identification of artifact compounds. (AID 1845222)
Conditions: NLuc-conditioned medium, Nano-Glo luminescence, 5 min; series mostly up to 54.1 µM; activity, negative = inhibition: at the top concentration
Excerpt: PI: Alexander Tropsha Ph.D.
UNC Eshelman School of Pharmacy
University of North Carolina, Chapel Hill, North Carolina
Hits from high-throughput screening (HTS) of chemical libraries are often false positives due to their interference with the assay detection technology. In response to this problem, we generated the largest publicly available library of chemical liabilities and developed a free webtool to predict HTS artifacts, both of which are described herein. More specifically, we generated, curated, and integrated HTS datasets for thiol reactivity, redox activity, and luciferase (firefly and nano) activity. Using these curated datasets, we developed and validated several Quantitative Structure-Interference Relationship (QSIR) models to predict nuisance behavior. […] These models were employed for virtual profiling of the National Center for Advancing Translational Science's (NCATS) in-house library, and 256 compounds for each assay were selected for the experimental validation of nuisance behavior. The BA for these external predictions ranged from 58 to 78% for compounds within the applicability domains of the models. […] The models developed in this study, along with aggregation models previously developed by our group (SCAM Detective) were implemented in "Liability Predictor," an online tool which may be used as part of chemical library design or for triaging HTS hits. Both the models and the curated datasets are publicly available at https://liability.mml.unc.edu/.
SEQUENCE No. (e.g., 1, 2, 3, etc.); […] (e.g., Cells, Incubation, Reagent, etc.); VALUE; DESCRIPTION.
1; Reagent; 2 uL; Nanoluciferase media.
2; Compounds and control; 16 nL; Kalypsis pin tool (Wako USA) equipped with a 1536-well pin head.
4; Reagent; 2 uL; Luciferase enzyme.
6; Detection; Luminescence, ViewLux microplate reader.
NOTES (numbers refer to Sequence numbers above)
1. Medium was collected from the culture flasks of NLuc-expressing S16 cells (80% confluent) prior to cell plating, filtered through a 0.22um filter, and frozen at -20C prior to use. Media was diluted (1:55) and 2 uL was dispensed into all wells of a 1536-well assay plate (solid-bottom white plate; Greiner Bio One, Monroe, NC).
2. A Wako Pin-tool (Wako Automation, Richmond, VA) was used to transfer 16 nL of compounds (consisting of 7-plates in qHTS format, final concentration range 18.3 nM to 114 uM) or control Cilnidipine (final concentration range 623 nM to 80 uM).
3. 15 min. incubation at room temperature protected from light.
4. 2 uL of NLuc substrate (1:100 in Nano-Glo luciferase buffer; Nano-Glo luminescence assay, Promega, Madison, WI) was dispensed for a final assay volume of 4 uL.
5. Plates were centrifuged (121xg, 15 seconds) and incubated for 5 minutes.
6. Samples were read for luminescence on a ViewLux CCD imager (PerkinElmer). Data were normalized to no-enzyme (0% activity) and no-inhibitor (DMSO; 100%) controls and the resulting percent inhibition data were fitted to a 4-parameter Hill equation using NCATS in-house software.

SMILES | activity, negative = inhibition
CN1CCN(CCOc2cc(OC3CCOCC3)c3c(Nc4c(Cl)ccc5c4OCO5)ncnc3c2)CC1 | -8.35% (inactive)
CC(=O)O[C@]1(C(C)=O)CC[C@H]2[C@@H]3C=C(Cl)C4=CC(=O)[C@@H]5C[C@@H]5[C@]4(C)[C@H]3CC[C@@]21C | -5% (inactive)
O=C(NCc1ccccc1)c1csc(Nc2ccncn2)n1 | -4.02% (inactive)
CCS(=O)(=O)N1CC(CC#N)(n2cc(-c3ncnc4[nH]ccc34)cn2)C1 | 0.853% (inactive)
CC(C)(C)Cn1c(N)nc2ccc(-c3[nH]c(C(C)(C)C)nc3-c3ccc(F)cc3)nc21 | -12.6% (inactive)
Cc1ccccc1C(C(=O)NC1CCCCC1)N(C(=O)Cn1ccnc1C)c1cccc(F)c1 (stereo not given) | -0.171% (inactive)
O=C(CCN1CCN(C(=O)OCc2cc(Cl)cc(Cl)c2)CC1)c1ccc2[nH]c(=O)oc2c1 | -9.28% (inactive)
CC(=O)CCCCn1c(=O)c2c(ncn2C)n(C)c1=O | -0.155% (inactive)
COc1cc2ncnc(Nc3ccc(F)c(Cl)c3)c2cc1OCCCN1CCOCC1 | -16% (inactive)
COc1cc2nc(-c3ccc(N4CCN(C)CC4)cc3)nc(NCCN3CCOCC3)c2cc1OC | 0.575% (inactive)
CNC(=O)c1ccc2cc(C3(O)CCn4cncc43)ccc2c1 (stereo not given) | 4.53% (inactive)
COCCOc1nc(-c2ccc(Cl)c(Cl)c2)n(-c2ccc(NC(=O)CCl)cc2)n1 | 2.84% (inactive)
NC(=O)c1cccc(-c2cc(Nc3ccc(OC(F)(F)F)cc3)ncn2)c1 | -19.2% (inactive)
CS(=O)(=O)N(Cc1ccco1)CC(O)Cn1c2ccccc2c2ccccc21 (stereo not given) | 0% (inactive)
COc1ccccc1N1CCN(CCCNc2cc(=O)n(C)c(=O)n2C)CC1 | 3.94% (inactive)
O=C(NC1CCOCC1)c1ccc(-c2cc(-c3cn[nH]c3-c3ccccn3)ccn2)cc1 | -4.5% (inactive)
CC(C)n1nc(-c2ccc3oc(N)nc3c2)c2c(N)ncnc21 | 3.76% (inactive)
COCCOC(=O)C1=C(C)NC2=C(C(=O)CC(c3ccccc3OC)C2)C1c1cccc(O)c1 (stereo not given) | -7.84% (inactive)
CN(C[C@@H]1COCCO1)S(=O)(=O)Nc1ccc2ccc3ncc(-c4cnn(C)c4)cc3c(=O)c2c1 | -12.2% (inactive)
CN[C@@H](C)C(=O)N[C@H]1CN(C(=O)CC(C)C)CC[C@H]2CC[C@@H](C(=O)NC(c3ccccc3)c3ccccc3)N2C1=O | -4.09% (inactive)

SMILES | activity, negative = inhibition
O=c1cc(CN2CCOCC2)occ1OCCCCCSc1ccnc2cc(C(F)(F)F)ccc12 | -10.4% (inactive)
COc1ccc2cc(-c3nc(-c4ccc(S(C)=O)cc4)[nH]c3-c3ccncc3)ccc2c1 (stereo not given) | -0.134% (inactive)
CN(C)CCC(c1ccccc1)c1ccccn1 (stereo not given) | -5.9% (inactive)
NC(=O)c1cnc(-c2ccc(C3(N)CCC3)cc2)c(-c2ccccc2)c1 | 0% (inactive)
CC(=O)N(C)C1(c2ccccc2)CCN(CCC[C@]2(c3ccc(Cl)c(Cl)c3)CCCN(C(=O)c3ccccc3)C2)CC1 | -17.4% (inactive)
CCn1c(C(=O)N(C2CC2)C2CC2)cc2c3c(ncn3C)c(Nc3cc(C)n(C)n3)nc21 | 4.19% (inactive)
CC[C@]1(O)C[C@@H]2CN(CCc3c([nH]c4ccccc34)[C@@](C(=O)OC)(c3cc4c(cc3OC)N(C)[C@H]3[C@@](O)(C(=O)OC)[C@H](OC(C)=O)[C@]5(CC)C=CCN6CC[C@]43[C@@H]65)C2)C1 | 3.81% (inactive)
CN(C)Cc1ccc(-c2nc3cccc4c3n2CCNC4=O)cc1 | 2.73% (inactive)
O=C(Nc1cccc(Br)c1)c1cccc(S(=O)(=O)N2CCCCCC2)c1 | 2.46% (inactive)
O=C(Nc1ccccc1-c1cn2c(CN3CCNCC3)csc2n1)c1cnc2ccccc2n1 | -4.8% (inactive)
COc1ncc(-c2ccc3nccc(-c4ccnnc4)c3c2)cc1NS(=O)(=O)c1ccc(F)cc1F | -12.7% (inactive)
Cc1ccn(-c2ccc(-c3ncco3)cc2)c(=O)c1-c1ccc2nc(N)ncc2c1 | -2.49% (inactive)
COc1cc(N2CCC(N3CCN(C)CC3)CC2)ccc1Nc1ncnc(Nc2ccccc2S(=O)(=O)C(C)C)n1 | 4.67% (inactive)
COc1ccc(C2CC(c3ccccc3)=NN2c2ccc(S(N)(=O)=O)cc2)cc1 (stereo not given) | 1.7% (inactive)
Cc1c(NC(=O)c2ccc(C(C)(C)C)cc2)cccc1-c1cn(C)c(=O)c(Nc2ccc(C(=O)N3CCOCC3)cc2)n1 | -6.1% (inactive)
Cc1cccc(Nc2nc(-c3ccncc3)cs2)c1 | 1.16% (inactive)
COc1cc(N2CCC(N3CCN(C)CC3)CC2)ccc1Nc1ncc(Cl)c(Nc2ccccc2S(=O)(=O)C(C)C)n1 | 1.47% (inactive)
CC(C)(C)NC(=O)Nc1cccc(Nc2ncc(F)c(NC(C)(C)CO)n2)c1 | -1.83% (inactive)
CCOc1ccc(Nc2nc(-c3c(C)nc4ccccn34)cs2)cc1 | -0.103% (inactive)
CCN1CCC[C@H]1CNC(=O)c1cc(S(N)(=O)=O)ccc1OC | -1.3% (inactive)
